Measured values from PubChem BioAssay AID2058 (Sanford-Burnham Center for Chemical Genomics, 2009).
Out of some 290,000 compounds screened, about 150 (0.052%) were called active. The sample holds actives, similar compounds and a random draw of the others, so the mix is not that of the screen.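 How the source made its calls: active means inhibition of at least 50% with at least 30 cells and total cytoplasm GFP at most 10,000,000; inconclusive means under 30 cells or total GFP of 10,000,000 plus; inactive means the rest.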 Measured potencies and affinities stand elsewhere.

target: G-protein coupled receptor 35 (Homo sapiens) (UniProt Q9HC97); experiment: inhibition of zaprinast-stimulated GPR35 beta-arrestin translocation – imaging, U2OS, beta-arrestin-GFP, zaprinast agonist, primary screen (AID 2058); details: zaprinast antagonism, at 10 µM, hits give high values
Sequence (Q9HC97 whole entry, looked up): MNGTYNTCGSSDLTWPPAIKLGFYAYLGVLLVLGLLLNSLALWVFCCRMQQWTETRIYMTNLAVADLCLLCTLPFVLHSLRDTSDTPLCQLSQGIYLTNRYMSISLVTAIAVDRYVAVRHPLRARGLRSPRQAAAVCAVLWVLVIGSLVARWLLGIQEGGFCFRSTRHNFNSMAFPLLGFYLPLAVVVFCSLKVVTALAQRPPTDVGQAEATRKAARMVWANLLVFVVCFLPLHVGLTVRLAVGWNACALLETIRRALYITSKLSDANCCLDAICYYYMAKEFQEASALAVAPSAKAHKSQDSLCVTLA

inhibition, inactive:
CCN(CC(=O)NC1CCS(=O)(=O)C1)c1nc(-c2ccccc2)nc2ccccc12 (centres undefined) 1.8%, CCOC(=O)c1ccc(NC(=O)CCc2c(C)nc3ncnn3c2C)cc1 10.9%, CCC(=O)c1c[nH]c(C(=O)NCCc2ccccn2)c1 -8%, Cc1noc(C)c1C(=O)OCC(=O)c1c(N)n(CC(C)C)c(=O)n(C)c1=O -3.5%, COC(=O)c1sc(NC(=O)CSc2nnc(Cn3nnc4ccccc43)n2C)nc1C 5.3%, O=C(O)c1ccc(Nc2cc(Cl)c3nonc3c2[N+](=O)[O-])cc1 8.7%, Cc1ccccc1N1CCN(C2CCCN(C(=O)c3ccc(Cl)s3)C2)CC1 (centres undefined) 0.1%, COC(=O)c1cnn(-c2ccccc2)c1/C=N/NC(=S)Nc1ccccc1 35.2%, Cc1nc2c(C(=O)NCc3ccc4c(c3)OCO4)cnn2c(C)c1Cc1ccc(F)cc1Cl -16.4%, CC(=O)NNC(=O)CN1C(=O)/C(=C/c2ccccc2)SC1=S -0.2%, C[C@H](NC(=O)c1nc[nH]c1C(=O)N[C@H](C)c1ccccc1)C(=O)OC(C)(C)C 5.8%, COc1ccc(C2=NOC(C(=O)Nc3cccc(O)c3)C2)cc1 (centres undefined) -13.8%, Cc1cc(=O)oc2c(C)c3occc3cc12 -1.8%, COC(=O)c1ccc(Cn2nc(C)c(Br)c2C)cc1 4%, O=C(/C=C/c1ccccc1)NC(NC(=S)Nc1cc(Cl)ccc1Cl)C(Cl)(Cl)Cl (centres undefined) 27.8%, COc1cc(/C=N/NC(=O)CC2(C)OCCCO2)ccc1OCc1ccccc1 -7.2%, Cc1ccc(C(=O)O)cc1NC(=O)C1=CSCCO1 -0.5%, N#CC1=C(N)C(C#N)(C#N)C(c2cccnc2)C2CN(C(=O)OCc3ccccc3)CC=C12 (centres undefined) 8.1%, NS(=O)(=O)c1ccc(CCNC(=O)CCCOc2ccccc2)cc1 3.9%, Nc1nc2ccc([N+](=O)[O-])cc2[nH]1 20.4%, CC(C)c1ccc[n+](-c2nc([O-])sc2C=O)c1 -8.7%, O=C(CCN1C(=O)/C(=C/c2ccc(Cl)cc2)SC1=S)Nc1cccc(C(=O)O)c1 1.5%, O=C(CCN1C(=O)/C(=C\C=C\c2ccccc2)SC1=S)Nc1ccc(C(=O)O)cc1 1.6%, CCCN1C=CC(=C/C=C(\C#N)C(=O)OCC)C=C1 7.2%, Cc1[nH]c2ccccc2c1/C=C/C(=O)c1ccccc1 4.5%, CCCCc1nc(SCC(=O)Nc2nnc(CCCC)s2)n[nH]1 -13.1%, O=C(CCN1C(=O)/C(=C/c2ccc3c(c2)OCO3)SC1=S)Nc1ccccc1 15.7%, CCOc1ccccc1CN1CCN(Cc2cccc3nonc23)CC1CCO (centres undefined) 28.2%, O=C(/C=C/c1cccs1)c1cc(Cl)ccc1O -8.1%, CCOC(=O)C1CCN(C(=O)CSc2ccccc2)CC1 -1.8%, COc1ccc(C(=O)NNS(=O)(=O)c2ccccc2)cc1 -5.9%, Cc1ccc(/C=C2/SC(=S)N(CCCC(=O)Nc3ccc(O)cc3)C2=O)cc1 36.2%, O=C(CCCN1C(=O)/C(=C\c2cccs2)SC1=S)Nc1ccc(C(=O)O)cc1 13.3%, COc1ccc(/C=C2\SC(=S)N(CCC(=O)N3CCCCC3)C2=O)cc1 1.2%, Cc1nc(N2CCCCC2)c2c(C)c(C(=O)Nc3cccc(C(F)(F)F)c3)sc2n1 14.1%, O=C(Nc1nc2ccc3ccccc3c2s1)c1ccc(N2CCCCC2)c([N+](=O)[O-])c1 5.5%, Oc1ccc(-c2sc(Nc3ccccc3)n[n+]2-c2ccc(F)cc2)cc1 10.2%, O=C(CSc1nnc(C2CCCCC2)o1)N1CCCCC1 11.7%, COc1ccc(NC(=O)/C(Cl)=C(/Cl)S(=O)Cc2ccccc2)cn1 (centres undefined) 9.5%, COc1ccccc1/C=C/C(=C1/C(=O)N(c2ccccc2)N=C1C)c1ccc(C)cc1 -2%, CC(=O)c1ccc(N2CCN(c3ncc(C(F)(F)F)cc3Cl)CC2)cc1 -3.2%, O=C1/C(=C/c2ccc(O)c([N+](=O)[O-])c2)SC(=S)N1Cc1ccccc1 0.6%, C=CCSc1n[nH]c(-c2cccs2)n1 13.6%, CC(=O)N(c1ccccc1)C1CCCC1 -22.8%, CC(=O)N1CCc2[nH]c3ccccc3c2C1 4.9%, CC(C)NC(=O)/C(C#N)=C/c1ccc(N(C)C)o1 19.2%, COc1cccc(/C=C2\SC(=S)N(CCC(=O)Nc3ccc(O)cc3)C2=O)c1 -4.8%, CCCS(=O)(=O)c1c(S(=O)(=O)CCC)c2c3ccccc3ccn2c1C(N)=O -10.5%, CC(=O)Nc1ccc(S(=O)(=O)NCC2CCC(C(=O)NC(C)c3ccccc3)CC2)cc1 (centres undefined) -1.8%, COC(=O)c1cc(-c2ccc(Cl)cc2)n[nH]1 10.8%, COc1ccc(C2CC(c3ccc(F)cc3)=NN2c2ccccc2)cc1OC (centres undefined) -7.1%, COC(=O)c1cnn(-c2ccc(Cl)cc2)c1/C=N/NC(N)=S 7%, CC(=O)c1cc2c(cc1N/C(=N/S(=O)(=O)c1ccccc1)c1ccc(Cl)cc1)OCO2 13.2%, CCOCCCNC(=O)C(c1ccc(Cl)cc1)N1CCN(c2ccccc2)CC1 (centres undefined) 5.9%, COc1cccc(Cn2cccc(NC(=O)NCc3ccccc3)c2=O)c1 -1%

inhibition, active:
O=C(NCc1nnc(SCc2ccc(C(F)(F)F)cc2)n1-c1ccccc1)C12CC3CC(CC(C3)C1)C2 89.4%, O=c1cc(N=Nc2ccc(Cl)cc2)[nH]c(=O)[nH]1 52.2%, COC(=O)c1cc(NC(=O)c2cccc(Cl)c2)c(=O)oc1/C=C/Nc1cc(C)cc(C)c1 93.3%, CN1CC=C2C(C#N)=C(N)C(C#N)(C#N)[C@H](c3ccoc3)[C@H]2C1 74.6%
